A short description of test [1]: BSK_3C_SRB: Viability Assessment in the BioMAP Diversity Plus: 3C Assay (AID 2283023).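 Note: fitted both ways against DMSO so a hit may be signal rise or drop.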 As to conditions: primary human endothelial cells (HUVEC). The gist of the method: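 Absorbance at 560 nm of sulforhodamine B-stained (0.1%) total protein served as a cytotoxicity readout in human umbilical vein endothelial cells, 24 h after chemical treatment. Signal was fitted bidirectionally relative to DMSO.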

Read-out in test [2]: Matrix Metallopeptidase 1 (MMP1), MMP1 (gene 4312)
The test is described as follows: BSK_BE3C_MMP1: BioMAP Diversity Plus: BE3C Assay for Matrix Metallopeptidase 1 (MMP1) Biomarker Activity (AID 2283024). As to conditions: primary human bronchial epithelial cells; actives raise or lower the signal. The gist of the method: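 ELISA measurement of MMP-1 after 24 h compound exposure of primary human bronchial epithelial cells. Changes in either direction fitted relative to DMSO; parallel SRB staining checked overt cytotoxicity.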

A short description of test [3]: BSK_3C_Vis: BioMAP Diversity Plus: 3C Assay for Morphology Visualization (AID 2283025).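 For AC50: light microscopy image of cell morphology used as background control.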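 Note: fitted both ways so gain or loss versus DMSO counts.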 The note with it: primary human endothelial cells (HUVEC). The gist of the method: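 Light-microscopy visualization of HUVEC cultures at 24 h post-treatment, with DMSO as baseline for bidirectional fitting.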
Read-out in test [4]: Pselectin, SELP (gene 6403)
Briefly: BSK_4H_Pselectin: BioMAP Diversity Plus: 4H Assay for Pselectin Biomarker Activity (AID 2283026). As to conditions: primary human endothelial cells (HUVEC); actives raise or lower the signal. The gist of the method:
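ELISA of surface P-selectin on HUVEC, 24 h after dosing, with parallel SRB staining (0.1% after 10% TCA fixation, 560 nm) for overt cytotoxicity. Activity fitted in both directions relative to DMSO.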

The nature of test [5]: BSK_4H_SRB: Viability Assessment in the BioMAP Diversity Plus: 4H Assay (AID 2283027).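 For AC50: curves fitted both ways versus DMSO so AC50 may be loss or gain.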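 Note: cells exposed to compound for 24 h before staining.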 As to conditions: primary human endothelial cells (HUVEC). The gist of the method:
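Cytotoxicity read-out in primary human endothelial cells: after 24 h compound exposure, cells were TCA-fixed (10%), stained with 0.1% SRB and absorbance taken at 560 nm. Values fitted in both directions relative to DMSO.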

Test [6] is described as follows: BSK_BE3C_SRB: Viability Assessment in the BioMAP Diversity Plus: BE3C Assay (AID 2283028).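 For AC50: fitted both ways so AC50 may mark signal gain or loss versus DMSO.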 The note with it: primary human bronchial epithelial cells. The gist of the method: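 Cells (human bronchial epithelial, primary) are treated with chemicals, and after 24 h the parallel cultures are fixed in 10% TCA. These are then stained with 0.1% SRB and read at 560 nm. Gain or loss of signal is fitted relative to DMSO.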

Read-out in test [7]: Thrombomodulin, THBD (gene 7056)
The test is described as follows: BSK_3C_Thrombomodulin: BioMAP Diversity Plus: 3C Assay for Thrombomodulin Biomarker Activity (AID 2283029). The note with it: primary human endothelial cells (HUVEC); actives raise or lower the signal. The gist of the method: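 ELISA measurement of thrombomodulin on HUVEC surface 24 h after chemical dosing; activity fitted in both directions relative to DMSO vehicle.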

Read-out in test [8]: Urokinase-type plasminogen activator receptor (uPAR), PLAUR (gene 5329)
Briefly: BSK_4H_uPAR: BioMAP Diversity Plus: 4H Assay for Urokinase-type plasminogen activator receptor (uPAR) Biomarker Activity (AID 2283030). The note with it: primary human endothelial cells (HUVEC); actives raise or lower the signal. The gist of the method:
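Cell-surface uPAR ELISA signal, measured 24 h after dosing human umbilical vein endothelial cells, was analyzed with bidirectional fitting relative to DMSO. Parallel SRB staining of total protein tracked overt cytotoxicity.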

Read-out in test [9]: Vascular endothelial growth factor receptor 2 (Homo sapiens) (UniProt P35968)
Briefly: BSK_4H_VEGFRII: BioMAP Diversity Plus: 4H Assay for Vascular endothelial growth factor receptor 2 (VEGFR2) Biomarker Activity (AID 2283031).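 For AC50: cell-surface VEGFR2 protein level quantified by ELISA.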 As to conditions: primary human endothelial cells (HUVEC); actives raise or lower the signal. The gist of the method:
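ELISA read-out of VEGFRII in primary human umbilical vein endothelium, taken 24 h after chemical treatment. Responses are expressed relative to DMSO, with bidirectional fitting.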

Read-out in test [10]: Human Leukocyte Antigen - DR isotype (HLADR), HLA-DRA (gene 3122)
Briefly: BSK_BE3C_HLADR: BioMAP Diversity Plus: BE3C Assay for Human Leukocyte Antigen - DR isotype (HLADR) Biomarker Activity (AID 2283032). The note with it: primary human bronchial epithelial cells; actives raise or lower the signal. The gist of the method:
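Cell-surface HLA-DR ELISA readout at 24 h after dosing in the BE3C primary human lung bronchial epithelial system; gain or loss of signal against DMSO, with parallel sulforhodamine B staining of total protein for overt cytotoxicity.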

A structure can be active in one record and inactive in another. Active and inactive are the calls of the source. Rule for the calls: active = hit-call score of the fitted dose curve at least 0.9, where 1 is the maximum; inactive = score below 0.9.

For `CCCCCCCCCC`, the outcome in test [1], in test [2], in test [3], in test [4], in test [5] and in [6] was inactive. Besides, the outcome in test [7], in [8], in test [9] and in test [10] was inactive.

Consider `CNC(C)=O`, for which the result in test [1], in test [2], in [3], in test [4], in test [5] and in [6] was inactive. Besides, the result in test [7], in [8], in test [9] and in test [10] was inactive.

As for `OCCOCCOCCO`, the outcome in test [1], in test [2], in [3], in test [4], in test [5] and in test [6] was inactive. Further, the outcome in test [7], in test [8], in test [9] and in test [10] was inactive.

As for `COCc1nnc(-c2ccc[n+]([O-])c2)n1-c1c(Cl)c(Cl)cc2[nH]c(=O)c(=O)[nH]c12`, the result in [1], in [2], in [3], in [4], in test [5] and in test [6] was inactive. In addition, the outcome in [7], in [8], in [9] and in test [10] was inactive.

For the compound `CCCCCCCC/C=C\CCCCCCCC(=O)OC[C@@H](O)[C@H]1OC[C@H](O)[C@H]1O`, the outcome in test [1], in [2], in test [3], in [4], in test [5] and in test [6] was inactive. Moreover, the outcome in [7], in test [8], in test [9] and in test [10] was inactive.

`CC(C)CC(C)O` (stereo not given): the outcome in test [1], in test [2], in [3], in [4], in test [5] and in test [6] was inactive. The result in test [7], in test [8], in [9] and in [10] was inactive.

With `CCc1ccc(O)c(C(C)(C)C)c1`, the AC50 in test [1] is 31.2 µM (active); in [3] it was 39.3 µM (active); in test [4], 32 µM (active); in [5], 32.8 µM (active); in [8], 36.7 µM (active). Moreover, the outcome in test [2], in test [6], in test [7], in [9] and in [10] was inactive.

For the compound `C=CCc1cc(S(=O)(=O)c2ccc(O)c(CC=C)c2)ccc1O`, the concentration at half-maximal activity (AC50) in [1] was 23.8 µM (active); in test [2], 30.5 µM (active); in test [3] it was 37.5 µM (active); in test [4], 33.8 µM (active); in [5], 20 µM (active); in [6] it was 15.8 µM (active). The concentration at half-maximal activity (AC50) was 13.9 µM (active) in test [8], 20 µM (active) in test [9] and 8.38 µM (active) in test [10]. In addition, the outcome in test [7] was inactive.

For the compound `CCCCCCCCN(C)C`, the result in [1], in [2], in [3], in test [4], in [5] and in test [6] was inactive. The result in test [7], in test [8], in [9] and in [10] was inactive.

On to `Cn1cc[nH]c1=S`, for which the outcome in test [1], in test [2], in [3], in [4], in [5] and in test [6] was inactive. In addition, the outcome in test [7], in test [8], in test [9] and in test [10] was inactive.

Take `c1ccc2c(c1)-c1cccc3c1c-2cc1ccccc13`: the outcome in test [1], in test [3], in [4], in [5], in [6] and in test [7] was inactive. In addition, the result in test [8], in test [9] and in test [10] was inactive. The half-maximal activity concentration (AC50) in [2] was 0.661 µM (active).

As for `C=CN1CCCC1=O`, the result in test [1], in test [2], in test [3], in [4], in test [5] and in test [6] was inactive. The result in test [7], in test [8], in test [9] and in test [10] was inactive.

On to `O=C(NO)C1(NS(=O)(=O)c2ccc(Oc3ccc(F)cc3)cc2)CCOCC1`, for which the outcome in [1], in test [2], in test [3], in [4], in test [5] and in test [6] was inactive. Also, the outcome in [7], in test [8], in test [9] and in test [10] was inactive.

For the compound `O=S(=O)(O)CCC(F)(F)C(F)(F)C(F)(F)C(F)(F)C(F)(F)C(F)(F)F`, the outcome in [1], in test [2], in [4], in [5], in [6] and in test [7] was inactive. Besides, the result in [8], in [9] and in test [10] was inactive. For the same compound, in test [2], the concentration at half-maximal activity (AC50) was 45.5 µM (active).

On to `Cc1ccc(S(=O)(=O)NC(=O)NN2CCCCCC2)cc1`, for which the result in [1], in test [2], in test [3], in test [4], in test [5] and in test [6] was inactive. Besides, the result in test [7], in [8], in [9] and in test [10] was inactive.

Consider `NC(=O)NN=Cc1ccc([N+](=O)[O-])o1`, for which the result in [1], in [2], in test [3], in [4], in [5] and in test [6] was inactive. Also, the result in test [7], in test [8], in [9] and in [10] was inactive.

As to `O=C(O)c1ccc2c(c1)nc(C(=O)NC1CCN(C3CC3)CC1)n2Cc1cc(-c2ccc(Cl)s2)on1`, the outcome in test [1], in [2], in test [3], in test [5], in test [6] and in test [7] was inactive. Moreover, the result in test [9] and in test [10] was inactive. In addition, the results for the AC50 in test [4] and in test [8] were 0.952 µM (active) and 0.0541 µM (active), respectively.

With `OC(Cn1cncn1)(Cn1cncn1)c1ccc(F)cc1F`, the result in test [1], in test [2], in test [3], in test [4], in test [5] and in test [6] was inactive. Besides, the outcome in test [7], in test [8], in [9] and in [10] was inactive.

On to `CCCCCCCCCCCCCCO`, for which the AC50 in test [1] was 31.3 µM (active); in test [3], 37.5 µM (active); in test [4], 33.1 µM (active); in test [5], 34 µM (active); in test [8] it was 32.6 µM (active); in [9], 32.6 µM (active). The outcome in test [2], in test [6], in [7] and in [10] was inactive.

Broadly, the AC50 is the concentration giving half of the maximal activity seen.
